Consider 13 compounds from PubChem BioAssay (NCI).

Test in all cases: NCI-60 one-dose screen, 48 h (100 = growth as untreated, 0 = no growth, -100 = all killed)
What all share (settings): 10 µM unless noted

Experiment [1] deals with NCI-H226 lung.
For experiment [2], the system named is NCI-H322M lung.
For experiment [3], the system named is HOP-62 NSCLC.
Experiment [4] concerns NCI-H460 lung.
Experiment [5] deals with HOP-92 NSCLC.
Experiment [6] has as its system NCI-H522 lung.
Experiment [7] concerns A549/ATCC NSCLC.
Experiment [8] has as its system 786-0 renal.
The subject of experiment [9] is COLO 205 colon.

Where “and” joins values, the source holds several entries; their conditions need not be identical. Identical values can stand only once. The panel holds about 83,000 compounds, 20% with a hit somewhere; the sample as a whole holds those more often.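 96-well plates, one dose, 48 hours. Percent growth reported; active if below 10.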 Calls of active or inactive are those of the source.

On to `Oc1c(Cl)c2ccccc2c2ccccc12`, for which the growth in [1] is 99.7% (inactive); in [2], 100% (inactive); in experiment [3], 128% (inactive); in experiment [4], 116% (inactive); in experiment [5], 109% (inactive); in [6] it was 44.3% (inactive). Further, the values for the growth in experiment [7], in [8] and in experiment [9] were 103% (inactive), 109% (inactive) and 113% (inactive), respectively.

On to `O=C1c2cccnc2-c2nccc3c2c1nc1cc(Br)ccc13`, for which the growth was -43.8% (active) and -48.5% (active) in [1]; -99.2% (active) and -89.2% (active) in experiment [2]; -68.6% (active) and -85.7% (active) in experiment [3]; -52.9% (active) and -78.6% (active) in experiment [4]; -17.1% (active) and -72.6% (active) in [5]; -60.8% (active) and -66% (active) in experiment [6]. The growth in experiment [7] was -65.9% (active) and -81% (active); in experiment [8] it was -86.6% (active) and -85.6% (active); in experiment [9], -85.6% (active) and -85% (active).

For the compound `CN(Cc1cnc2nc(N)nc(N)c2n1)c1ccc(C(=O)NC(CCC(=O)O)C(=O)O)cc1` (configuration not stated), the growth in experiment [1] is 30.2% (inactive); in experiment [2], 48.6% (inactive); in experiment [3], 43% (inactive); in experiment [4] it was 16.4% (inactive); in experiment [5], 37.1% (inactive); in [6], 29.2% (inactive). The growth was 19.8% (inactive) in experiment [7], 13.7% (inactive) in experiment [8] and 58.5% (inactive) in [9].

As to `COc1ccccc1OC(=O)Oc1ccccc1OC`, the growth in [1] is 99.7% (inactive) and 106% (inactive); in [2], 94.3% (inactive) and 99.5% (inactive); in experiment [3] it was 120% (inactive) and 100% (inactive); in [4], 108% (inactive) and 104% (inactive); in experiment [5] it was 108% (inactive) and -0.941% (active); in experiment [6], 85.3% (inactive) and 92.5% (inactive). The growth was 90.1% (inactive) and 109% (inactive) in [7]; 103% (inactive) and 96.6% (inactive) in experiment [8]; 123% (inactive) and 104% (inactive) in experiment [9].

`Cc1ccc2nc(-[n+]3cc4ccccc4cc3C)ccc2c1`: the growth in experiment [1] was 53.7% (inactive); in [2] it was 85.2% (inactive); in experiment [3] it was 37.1% (inactive); in experiment [4], 29.5% (inactive); in experiment [5], 5.49% (active); in experiment [6] it was 26.2% (inactive). In addition, the growth in experiment [7] is 43.1% (inactive); in experiment [8], 81.2% (inactive); in [9] it was -11.8% (active).

Take `O=C(Nc1ccccc1)Oc1c(Cl)c(Cl)c(Cl)c(Cl)c1Cl`: the growth in [1] is 96.2% (inactive) and 88.3% (inactive); in experiment [2] it was 94.1% (inactive) and 106% (inactive); in experiment [3] it was 101% (inactive) and 78.8% (inactive); in [4] it was 109% (inactive) and 103% (inactive); in experiment [5] it was 74.9% (inactive) and 63.8% (inactive); in experiment [6] it was 87.9% (inactive). Also, the growth in [7] was 106% (inactive) and 91.9% (inactive); in experiment [8] it was 105% (inactive) and 97.1% (inactive); in experiment [9], 97.9% (inactive) and 106% (inactive).

As for `N[C@H](C(=O)O)[C@@H]1CC(Cl)=NO1`, the growth in [1] was 38.1% [20 µM] (inactive); in [2], 37.2% [20 µM] (inactive); in experiment [3], 26.1% [20 µM] (inactive); in experiment [4], 7.07% [20 µM] (active); in [5], 63.6% [20 µM] (inactive); in [6], 25.4% [20 µM] (inactive). In addition, the growth in [7] was 19.1% [20 µM] (inactive); in experiment [8], 24.2% [20 µM] (inactive); in experiment [9], 33.5% [20 µM] (inactive).

Consider `C[n+]1c(/C=C/c2ccc([N+](=O)[O-])cc2)ccc2ccccc21`, for which the growth in experiment [1] was 87.9% (inactive); in experiment [2], 111% (inactive); in [3], 97.4% (inactive); in experiment [4], 106% (inactive); in experiment [5] it was 110% (inactive); in [6], 102% (inactive). In addition, the growth in experiment [7] was 75.7% (inactive); in [8], 111% (inactive); in experiment [9], 101% (inactive).

As for `COc1ccc2nc3cc(Cl)ccc3c(NCCNc3c4ccc(Cl)cc4nc4ccc(OC)cc34)c2c1`, the growth in experiment [1] was -54.7% (active); in [2] it was -86.6% (active); in experiment [3] it was -80.4% (active); in [4], -68.7% (active); in [5], -72.7% (active); in [6], -90.7% (active). Further, the growth in experiment [7] was -74.5% (active); in experiment [8], -88% (active); in experiment [9] it was -74.9% (active).

In the case of `CC(=Nc1ccc(N(C)C)cc1)c1ccccc1`, the growth in experiment [1] is 59.3% (inactive); in experiment [2], 66.5% (inactive); in experiment [3], 54.2% (inactive); in experiment [4], 34.2% (inactive); in [5] it was 30.8% (inactive); in experiment [6] it was 64.7% (inactive). The growth was 45.2% (inactive) in experiment [7], 74.5% (inactive) in experiment [8] and 13.2% (inactive) in experiment [9].

On to `O=C(CC1(O)C(=O)Nc2c(Cl)ccc(Cl)c21)c1ccc(Cl)cc1Cl` (configuration not stated), for which the growth in experiment [1] is 97.6% (inactive); in experiment [2] it was 108% (inactive); in [3], 70.2% (inactive); in experiment [4], 108% (inactive); in experiment [5], 92.5% (inactive); in experiment [6] it was 76.2% (inactive). Also, the growth in [7] is 91.4% (inactive); in experiment [8], 102% (inactive); in experiment [9], 97.5% (inactive).

In the case of `Oc1c(Br)cc(Cl)cc1C(c1cc(Cl)cc(Br)c1O)C(Cl)(Cl)Cl`, the growth in [1] was 33.4% (inactive); in [2], 15.2% (inactive); in experiment [3], 59.2% (inactive); in experiment [4], 1.1% (active); in experiment [5], -33.5% (active); in experiment [6], -9.4% (active). In addition, the values for the growth in experiment [7], in [8] and in experiment [9] were 14% (inactive), 26.9% (inactive) and 59.2% (inactive), respectively.

`CCN(CC)CCOc1ccc(-c2nc3cc(Cl)ccc3s2)cc1`: the growth is 65.2% (inactive) in experiment [1]; 28.3% (inactive) in experiment [2]; -66.6% (active) in [3]; -64.6% (active) in experiment [4]; 19.3% (inactive) in experiment [5]; -39.5% (active) in experiment [6]. The figures for the growth in experiment [7], in experiment [8] and in [9] were -1.04% (active), 29.5% (inactive) and -73.9% (active), respectively.
